# Potency and affinity values are given separately. Activity calls are given as the source filed them.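 The calls were made as follows: active = compounds whose fitted curve of lowered CTGF expression reaches half effect within a set concentration limit; inconclusive = flat moderate drop in CTGF, or unreliable curve fit; inactive = the rest.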
# Assay: CTGF mRNA reduction under YAP1 overexpression, dose response, mechanism study for YAP1 pathway inhibitor project, DLD1 cells, RT-qPCR, cherry-pick (AID 1053127)
row,Structure (SMILES),outcome
1,COc1cccc(-c2ccc([C@H]3[C@H](CO)N4CCCCN(C(=O)Cc5ccncc5)C[C@@H]34)cc2)c1,inactive
2,O=C(Cc1ccncc1)N1CCCCN2[C@H](CO)[C@H](c3ccc(C#Cc4ccccc4F)cc3)[C@H]2C1,inactive
3,COc1cccc(-c2ccc([C@H]3[C@@H](CO)N4CCCCN(C(=O)Cc5ccncc5)C[C@H]34)cc2)c1,inactive
4,COc1cccc(-c2ccc([C@H]3[C@@H](CO)N4CCCCN(C(=O)Cc5ccncc5)C[C@@H]34)cc2)c1,inactive
5,COc1cccc(-c2ccc([C@@H]3[C@@H](CO)N4CCCCN(C(=O)Cc5ccncc5)C[C@H]34)cc2)c1,inactive
6,O=C(Cc1ccncc1)N1CCCCN2[C@@H](CO)[C@@H](c3ccc(C#Cc4ccccc4F)cc3)[C@@H]2C1,inactive
7,COc1cccc(-c2ccc([C@@H]3[C@H](CO)N4CCCCN(C(=O)Cc5ccncc5)C[C@@H]34)cc2)c1,inactive
8,O=C(Cc1ccncc1)N1CCCCN2[C@@H](CO)[C@H](c3ccc(C#Cc4ccccc4F)cc3)[C@@H]2C1,inactive
9,COc1cccc(-c2ccc([C@@H]3[C@H]4CN(C(=O)Cc5ccncc5)CCCCN4[C@H]3CO)cc2)c1,inactive
10,O=C(Cc1ccncc1)N1CCCCN2[C@H](C1)[C@@H](c1ccc(C#Cc3ccccc3F)cc1)[C@@H]2CO,inactive

# Source: PubChem BioAssay AID1053127 (Broad Institute, 2014)
